# Data taken from PubChem BioAssay AID1159580 (chemical genetic matrix, 2015).
# Several values for one entry are separate records, joined by “and”; a condition that tells them apart may be missing. Identical values can stand only once. Among all 5,500 compounds or so, about 2,000 (36%) were called active. Roughly 18% stayed inconclusive and do not appear here. The list shows a part of the results. Unmarked numbers belong to inactive results. No stated cut-off is given here; in the data, active means normalized growth mostly below about 0.91 (no sharp cut-off); inconclusive means no clear call, values can overlap the other calls; inactive means mostly above about 0.92.
# Assay: chemical genetic growth profiling, strain panel (AID 1159580);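 further: tested at 20 µM; growth read once vehicle control cultures reached saturation at 30 °C; 1 = growth at the plate median or of vehicle wells; lower values mean less growth of the strain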
# Conditions: growth OD
smiles,measurement,setting,value
Clc1ccc2c(c1)C(N1CCNCC1)=Nc1ccccc1O2,normalized growth,"S. cerevisiae deletion strains, locus YKL068W, active compounds read low",0.996
same,normalized growth,"S. cerevisiae deletion strains, locus YKL085W, strain MDH1 (second series), active compounds read low",1.01
same,normalized growth,"S. cerevisiae deletion strains, locus YKL085W, strain MDH1, active compounds read low",1.01
same,normalized growth,"S. cerevisiae deletion strains, locus YKL160W, strain elf1, active compounds read low",1.01
same,normalized growth,"S. cerevisiae deletion strains, locus YKL190W, strain CNB1, active compounds read low",0.996
same,normalized growth,"S. cerevisiae deletion strains, locus YKR001C, strain vps1, active compounds read low",1.03
same,normalized growth,"S. cerevisiae deletion strains, locus YKR026C, strain gcn3, active compounds read low",0.983
same,normalized growth,"S. cerevisiae deletion strains, locus YKR091W, strain srl3, active compounds read low",0.989
same,normalized growth,"S. cerevisiae deletion strains, locus YLL001W, strain dnm1, active compounds read low",0.987
same,normalized growth,"S. cerevisiae deletion strains, locus YLL026W, active compounds read low",1
same,normalized growth,"S. cerevisiae deletion strains, locus YLL041C, strain sdh2, active compounds read low",1
same,normalized growth,"S. cerevisiae deletion strains, locus YLR027C, strain aat2, active compounds read low",0.986
same,normalized growth,"S. cerevisiae deletion strains, locus YLR039C, strain RIC1, active compounds read low",1.32
same,normalized growth,"S. cerevisiae deletion strains, locus YLR058C, strain SHM2, active compounds read low",0.979
same,normalized growth,"S. cerevisiae deletion strains, locus YLR102C, strain apc9, active compounds read low",0.993
same,normalized growth,"S. cerevisiae deletion strains, locus YLR113W, strain HOG1, active compounds read low",1.02
same,normalized growth,"S. cerevisiae deletion strains, locus YLR221C, strain rsa3, active compounds read low",0.985
same,normalized growth,"S. cerevisiae deletion strains, locus YLR258W, strain gsy2, active compounds read low",0.991
same,normalized growth,"S. cerevisiae deletion strains, locus YLR262C, strain YPT6 (second series), active compounds read low",1.04
same,normalized growth,"S. cerevisiae deletion strains, locus YLR262C, strain YPT6, active compounds read low",1.38
same,normalized growth,"S. cerevisiae deletion strains, locus YLR268W, strain sec22, active compounds read low",1.08
same,normalized growth,"S. cerevisiae deletion strains, locus YLR320W, strain mms22, active compounds read low",0.967
same,normalized growth,"S. cerevisiae deletion strains, locus YLR330W, strain CHS5, active compounds read low",0.988
same,normalized growth,"S. cerevisiae deletion strains, locus YLR342W, strain FKS1 (second series), active compounds read low",0.901
same,normalized growth,"S. cerevisiae deletion strains, locus YLR342W, strain FKS1, active compounds read low",0.955
same,normalized growth,"S. cerevisiae deletion strains, locus YLR357W, strain rsc2, active compounds read low",0.97
same,normalized growth,"S. cerevisiae deletion strains, locus YLR370C, strain arc18, active compounds read low",0.993
same,normalized growth,"S. cerevisiae deletion strains, locus YLR371W, strain rom2, active compounds read low",0.968
same,normalized growth,"S. cerevisiae deletion strains, locus YLR384C, strain iki3, active compounds read low",0.977
same,normalized growth,"S. cerevisiae deletion strains, locus YLR418C, strain cdc73, active compounds read low",0.981
same,normalized growth,"S. cerevisiae deletion strains, locus YML016C, strain PPZ1, active compounds read low",0.981
same,normalized growth,"S. cerevisiae deletion strains, locus YML032C, strain rad52, active compounds read low",1.01
same,normalized growth,"S. cerevisiae deletion strains, locus YML120C, strain ndi1, active compounds read low",1.01
same,normalized growth,"S. cerevisiae deletion strains, locus YML124C, strain tub3, active compounds read low",0.979
same,normalized growth,"S. cerevisiae deletion strains, locus YMR058W, strain fet3, active compounds read low",0.981
same,normalized growth,"S. cerevisiae deletion strains, locus YMR078C, strain ctf18, active compounds read low",0.983
same,normalized growth,"S. cerevisiae deletion strains, locus YMR125W, strain sto1, active compounds read low",0.928
same,normalized growth,"S. cerevisiae deletion strains, locus YMR129W, active compounds read low",1.01
same,normalized growth,"S. cerevisiae deletion strains, locus YMR205C, strain PFK2, active compounds read low",0.998
same,normalized growth,"S. cerevisiae deletion strains, locus YMR223W, strain ubp8, active compounds read low",0.962
same,normalized growth,"S. cerevisiae deletion strains, locus YMR231W, strain pep5, active compounds read low",0.487 (active)
same,normalized growth,"S. cerevisiae deletion strains, locus YMR263W, strain SAP30, active compounds read low",0.979
same,normalized growth,"S. cerevisiae deletion strains, locus YMR307W, strain GAS1, active compounds read low",1.15
same,normalized growth,"S. cerevisiae deletion strains, locus YNL067W, strain RPL9B, active compounds read low",1.01
same,normalized growth,"S. cerevisiae deletion strains, locus YNL071W, strain lat1, active compounds read low",0.972
same,normalized growth,"S. cerevisiae deletion strains, locus YNL128W, strain TEP1, active compounds read low",0.975
same,normalized growth,"S. cerevisiae deletion strains, locus YNL153C, strain GIM3, active compounds read low",1.01
same,normalized growth,"S. cerevisiae deletion strains, locus YNL175C, strain NOP13, active compounds read low",1
same,normalized growth,"S. cerevisiae deletion strains, locus YNL183C, strain NPR1, active compounds read low",0.966
same,normalized growth,"S. cerevisiae deletion strains, locus YNL197C, strain WHI3, active compounds read low",1.01
same,normalized growth,"S. cerevisiae deletion strains, locus YNL209W, strain ssb2, active compounds read low",0.991
same,normalized growth,"S. cerevisiae deletion strains, locus YNL224C, strain SQS1, active compounds read low",1.02
same,normalized growth,"S. cerevisiae deletion strains, locus YNL233W, strain BNI4, active compounds read low",1
same,normalized growth,"S. cerevisiae deletion strains, locus YNL248C, strain rpa49, active compounds read low",0.998
same,normalized growth,"S. cerevisiae deletion strains, locus YNL250W, strain rad50, active compounds read low",0.981
same,normalized growth,"S. cerevisiae deletion strains, locus YNL271C, strain bni1, active compounds read low",0.994
same,normalized growth,"S. cerevisiae deletion strains, locus YNL298W, strain CLA4, active compounds read low",0.97
same,normalized growth,"S. cerevisiae deletion strains, locus YNL307C, strain MCK1, active compounds read low",0.983
same,normalized growth,"S. cerevisiae deletion strains, locus YNL322C, strain KRE1 (second series), active compounds read low",0.986
same,normalized growth,"S. cerevisiae deletion strains, locus YNL322C, strain KRE1, active compounds read low",0.99 and 0.992
same,normalized growth,"S. cerevisiae deletion strains, locus YNR049C, strain mso1, active compounds read low",0.995
same,normalized growth,"S. cerevisiae deletion strains, locus YNR052C, strain pop2, active compounds read low",0.97
same,normalized growth,"S. cerevisiae deletion strains, locus YOL006C, strain TOP1, active compounds read low",1.06
same,normalized growth,"S. cerevisiae deletion strains, locus YOL012C, strain htz1",1.29
same,normalized growth,"S. cerevisiae deletion strains, locus YOL147C, strain pex11, active compounds read low",1
same,normalized growth,"S. cerevisiae deletion strains, locus YOR001W, strain rrp6, active compounds read low",0.937
same,normalized growth,"S. cerevisiae deletion strains, locus YOR061W, strain CKA2, active compounds read low",0.969
same,normalized growth,"S. cerevisiae deletion strains, locus YOR069W, strain VPS5, active compounds read low",0.991
same,normalized growth,"S. cerevisiae deletion strains, locus YOR070C, strain gyp1, active compounds read low",1
same,normalized growth,"S. cerevisiae deletion strains, locus YOR080W, strain dia2, active compounds read low",0.989
same,normalized growth,"S. cerevisiae deletion strains, locus YOR083W, strain WHI5 (second series), active compounds read low",1.13 [resistant] (active)
same,normalized growth,"S. cerevisiae deletion strains, locus YOR083W, strain WHI5, active compounds read low",0.937
same,normalized growth,"S. cerevisiae deletion strains, locus YOR106W, strain vam3, active compounds read low",0.953
same,normalized growth,"S. cerevisiae deletion strains, locus YOR136W, strain idh2, active compounds read low",0.975
same,normalized growth,"S. cerevisiae deletion strains, locus YOR144C, strain elg1, active compounds read low",0.99
same,normalized growth,"S. cerevisiae deletion strains, locus YOR184W, strain ser1, active compounds read low",1.01
same,normalized growth,"S. cerevisiae deletion strains, locus YOR231W, strain MKK1, active compounds read low",1.02
same,normalized growth,"S. cerevisiae deletion strains, locus YOR265W, strain rbl2, active compounds read low",0.992
same,normalized growth,"S. cerevisiae deletion strains, locus YOR270C, strain vph1, active compounds read low",0.818
same,normalized growth,"S. cerevisiae deletion strains, locus YOR290C, strain snf2, active compounds read low",0.948
same,normalized growth,"S. cerevisiae deletion strains, locus YOR316C, strain cot1, active compounds read low",0.987
same,normalized growth,"S. cerevisiae deletion strains, locus YPL051W, strain arl3, active compounds read low",0.987
same,normalized growth,"S. cerevisiae deletion strains, locus YPL055C, strain LGE1, active compounds read low",0.989
same,normalized growth,"S. cerevisiae deletion strains, locus YPL078C, strain atp4, active compounds read low",0.991
same,normalized growth,"S. cerevisiae deletion strains, locus YPL106C, strain sse1, active compounds read low",0.966
same,normalized growth,"S. cerevisiae deletion strains, locus YPL240C, strain hsp82, active compounds read low",0.978
same,normalized growth,"S. cerevisiae deletion strains, locus YPL241C, strain CIN2, active compounds read low",1 and 0.992
same,normalized growth,"S. cerevisiae deletion strains, locus YPL256C, strain CLN2, active compounds read low",1.03
same,normalized growth,"S. cerevisiae deletion strains, locus YPR119W, strain clb2, active compounds read low",0.994
same,normalized growth,"S. cerevisiae deletion strains, locus YPR141C, strain kar3, active compounds read low",0.956
same,normalized growth,"S. cerevisiae deletion strains, locus YPR163C, strain tif3, active compounds read low",0.986
same,normalized growth,"S. cerevisiae deletion strains, locus YPR167C, strain met16, active compounds read low",0.988
same,normalized growth,"S. cerevisiae deletion strains, strain wtn01, active compounds read low",0.991
same,normalized growth,"S. cerevisiae strains, strain wild type, active compounds read low",0.977
